# Most compounds without a hit are left out; they make up all but 1.1% or so of the library.
# HTR5A ag: HTR5A agonism, opioid heterodimer counter-screen; AID 504692; activation, % at 9.3 µM; HTR5A agonist assay, luminescence, cell-based; hit rate 0.61% among 340,000; P47898; in the data active = activation mostly above about 9.5%, no sharp cut-off; inactive = mostly below about 7.6%;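 also: 0% = cells with vehicle only and 100% = reference agonist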
# Target sequence (P47898 whole entry, looked up): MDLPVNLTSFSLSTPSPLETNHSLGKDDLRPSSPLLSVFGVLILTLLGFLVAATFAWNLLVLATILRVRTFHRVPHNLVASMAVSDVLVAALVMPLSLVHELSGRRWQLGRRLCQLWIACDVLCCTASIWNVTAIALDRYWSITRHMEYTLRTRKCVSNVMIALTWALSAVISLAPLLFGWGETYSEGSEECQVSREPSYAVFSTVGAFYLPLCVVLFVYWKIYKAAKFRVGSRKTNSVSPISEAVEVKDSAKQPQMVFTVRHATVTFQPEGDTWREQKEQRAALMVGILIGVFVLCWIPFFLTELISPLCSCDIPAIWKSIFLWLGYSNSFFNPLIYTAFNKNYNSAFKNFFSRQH
# MOR-DOR inv ag: inverse agonists of human mu-delta opioid receptor heterodimerization; P35372+P41143; cell-based MOR-DOR heterodimer luminescence, inverse agonism; inhibition, % at 9.3 µM; hit rate 0.21% among 340,000; in the data active = inhibition above about 22%, passing the limit was not always enough;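 also: 0% = cells with DMSO and 100% = wells without cells with DMSO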
# HTR5A inv ag: inverse agonist of human HTR5A in OPRM1-OPRD1 counter-screen; P47898; HTR5A cell line, luminescence, inverse agonism; hit rate 0.083% among 340,000; inhibition, % at 9.3 µM; AID 504634; in the data active = inhibition mostly above about 23%, no sharp cut-off; inactive = mostly below about 18%;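 also: 0% = cells with DMSO and 100% = no-cell wells with DMSO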
# OPRM1-OPRD1 ag: OPRM1-OPRD1 heterodimerization agonism | P35372+P41143 | cells, luminescence | activation, % at 9.3 µM | hit rate 0.3% among 340,000 | AID 504326; in the data active = activation above about 18%;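 also: 0% = vehicle-treated cells and 100% = reference agonist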
# MOR-DOR inv conf: confirmation of human OPRM1-OPRD1 heterodimerization inverse agonists; shares compounds with MOR-DOR inv ag; cells expressing OPRM1/OPRD1 heterodimer, luminescence; inhibition, % at 9.3 µM; hit rate 20% among 580; in the data active = inhibition above about 32%;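 also: 0% = cells with DMSO and 100% = wells lacking cells with DMSO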
# HTR5A inv ctr2: inverse agonist of human HTR5A in OPRM1-OPRD1 counter-screen | shares compounds with MOR-DOR inv ag | HTR5A-expressing cells, luminescence, inverse agonism | inhibition, % at 9.3 µM | 580 tested, under 10 active; call rule not given here;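 also: 0% = cells with DMSO and 100% = no-cell wells with DMSO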
# * = called active by the depositor; i = inactive; x = no result given.
SMILES,HTR5A ag,MOR-DOR inv ag,HTR5A inv ag,OPRM1-OPRD1 ag,MOR-DOR inv conf,HTR5A inv ctr2
Cn1nnc(NC(=S)NC(=O)c2cccc3c(Cl)cccc23)n1,-3.6,31.4*,14.6,-5.9,-12.7,16.5
Cc1ccc(OCC(=O)OCC(=O)c2cccc([N+](=O)[O-])c2)cc1C,-5.1,43.8*,18.5,-7.7,-26.5,3.6
C/C(=N/Nc1ccnc2cc(Cl)ccc12)c1ccc(O)cc1,3.7,-45.0,7.6,8.1,x,x
Cn1c(-c2c(N)n(C3CCCC3)c3nc4ccccc4nc23)nc2ccccc21,-3.4,-39.8,8.8,6.8,x,x
OC1CCCCC1,-1.1,13.9,4.6,-2.6,x,x
Cc1ccc(C2Nc3ccccc3NC3=C2C(=O)CC(C)(C)C3)c(O)c1 (stereo not given),1.0,7.3,-3.8,-1.5,x,x
NC(N)=NC(=O)c1nc(Cl)c(N)nc1N,-4.5,6.8,-35.8,-1.2,x,x
CCCCNC(=S)NNC(=O)c1cc(-c2ccncc2)nc2ccccc12,-5.3,33.5*,22.8,-6.5,-290.2,-8.6
CC(=O)N1N=C(c2ccccc2)CC1c1cccc([N+](=O)[O-])c1 (stereo not given),-3.0,23.0,11.5,-4.7,x,x
ON1C2CCCCC2N(O)C1c1ccccc1C(F)(F)F (stereo not given),-3.5,43.8*,8.9,-7.8,-51.6,10.2
O=C1N=c2ccccc2=C1c1c(O)n(-c2cccc(F)c2)[nH]c1=O,-7.0,36.5*,18.7,-6.1,-44.1,9.9
Cc1cc(C(=O)OCC(=O)c2cccc([N+](=O)[O-])c2)c2ccccc2n1,-7.7,60.5*,-3.2,-11.8,38.4*,17.9
O=C(Nc1ccccc1NC(=O)c1ccccc1Cl)c1ccccc1Cl,0.7,1.9,-2.5,-0.4,x,x
O=C(Nc1ccc(Cl)cc1)C(Cl)C(=O)c1ccccc1 (stereo not given),-2.8,36.5*,7.6,-6.9,-384.8,-3.1
C=CCc1cccc2cc(C(=O)N3CCOCC3)c(=O)oc12,8.1,11.2,-30.6,-2.3,x,x
O=C(COC(=O)c1cccc(NS(=O)(=O)/C=C/c2ccccc2)c1)Nc1ccccc1OC(F)F,3.4,-10.6,-20.6,2.4,x,x
O=C1N=C(c2ccccc2)S/C1=C\c1cccs1,-0.1,34.3*,-8.4,-5.8,-434.4,-45.4
CCOC(=O)c1ccccc1OC(=O)NNc1ccccc1,-6.0,37.4*,21.5,-7.1,-18.1,-5.8
COc1ccccc1NS(=O)(=O)c1cccc(C(=O)NCC(c2cccs2)N2CCOCC2)c1 (stereo not given),-2.4,0.4,5.9,-0.1,x,x
O=C(COc1ccc(Br)cc1)NNC(=O)c1cc(S(=O)(=O)N2CCOCC2)ccc1Cl,2.0,12.8,-5.0,-3.3,x,x
O=C(CC1(O)C(=O)Nc2ccccc21)c1ccccc1O (stereo not given),-4.7,50.4*,-1.4,-8.9,24.0,7.0
COc1ccc(CC(=O)NCc2ccc(F)cc2)cc1S(=O)(=O)N1CCOCC1,-1.4,12.8,-21.7,-3.4,x,x
Cc1[nH]c2ccccc2c1/C=N/Nc1nc(Nc2ccc(F)cc2)nc(N2CCOCC2)n1,-0.6,-2.4,5.0,0.6,x,x
CC1COC(=O)C(NNc2ccc(Cl)c(Cl)c2)=N1 (stereo not given),10.3,30.4*,-28.7,-5.7,12.6,1.7
CCOC(=O)c1c(NC(=O)c2ccccc2Cl)sc2c1CCc1ccccc1-2,0.6,-8.1,11.8,1.6,x,x
SMILES,HTR5A ag,MOR-DOR inv ag,HTR5A inv ag,OPRM1-OPRD1 ag,MOR-DOR inv conf,HTR5A inv ctr2
COc1ccc(CN2CCC(CO)(Cc3cccc(C(F)(F)F)c3)CC2)cc1Cn1cccn1,2.7,-1.9,-13.3,0.4,x,x
COc1ccc(NS(=O)(=O)c2ccc3ccccc3c2)c2ncccc12,-5.1,38.9*,12.5,-7.0,10.2,-10.9
O=S(=O)(Nc1cccc2cccnc12)c1ccccc1,-3.6,47.1*,8.8,-8.4,-32.9,12.2
O=C(NCc1ccc2c(c1)OCO2)c1cc(-c2ccccc2Cl)on1,-0.3,-2.5,-14.9,0.4,x,x
Clc1ccc(C(c2nnnn2C2CCCC2)N2CCSCC2)cc1 (stereo not given),-4.8,-16.0,-23.0,2.9,x,x
COc1ccc(S(=O)(=O)N2CCN(c3nn(C)c(=O)n(C)c3=O)CC2)cc1,-0.8,7.2,1.9,-1.7,x,x
Cc1nc(-n2[nH]c3c(c2=O)CCCC3)[nH]c(=O)c1Cc1ccccc1,-5.8,37.3*,28.3,-6.0,7.5,4.6

# Screening results from PubChem BioAssay.
